In all, about 35,000 sequences were measured (“fluorescence intensity (a.u.)”: median about 10,000, highest 2% from about 52,000 on). The full list was thinned out, with the highest values kept by preference.

The target in this assay is T1, OsWOX13 (Oryza sativa, UniProt Q5QMM3 1-267).
T1 sequence: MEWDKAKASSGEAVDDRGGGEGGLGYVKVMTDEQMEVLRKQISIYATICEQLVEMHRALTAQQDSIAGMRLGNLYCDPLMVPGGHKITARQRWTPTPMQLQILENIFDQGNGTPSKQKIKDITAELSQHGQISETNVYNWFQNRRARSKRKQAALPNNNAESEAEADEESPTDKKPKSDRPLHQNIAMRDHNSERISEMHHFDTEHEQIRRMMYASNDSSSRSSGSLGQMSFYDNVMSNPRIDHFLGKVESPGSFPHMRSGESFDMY
Put plainly: protein-binding microarray (RPBM); PBS, 2% BSA, 51.3 ng/ul salmon testes DNA, 50 uM zinc acetate, 200 nM TF, 25 C, 1 h; high values mean tight binding. Conditions: protein: recombinant; tags: N-terminal polyhistidine and DsRed monomer fusion (pET32a); label: CyDye5-dUTP incorporated in the synthesized complementary strand; 3' TTTTT single-stranded linker to array surface; dsDNA, one strand shown. Summed up: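 Per-feature fluorescence intensity (arbitrary units), read on an Axon 4000B scanner, is the binding signal. Transcription factors carrying an N-terminal polyhistidine tag and DsRed fusion were expressed in E. coli BL21-CodonPlus and purified on Ni–NTA. A custom Agilent array, made double-stranded by primer extension with Cy5-dUTP and blocked with 2% BSA, was incubated with 200 nM protein in PBS, 2% BSA, salmon testes DNA and 50 µM zinc acetate at 25 °C for 1 h and then washed.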
In the case of “TTTTGTGATAGATTTTATATTAAATATATAGTTTTGTTTTCGGAGTCACCTAGTGCAG”, the binding signal was 23400 fluorescence intensity (a.u.).

Take “ACGGTGTGATTAATTACGTCGCGATCATGTTGTGCTAATCCGGAGTCACCTAGTGCAG”: the binding signal is 32500 fluorescence intensity (a.u.).

On to “ACGGTAATTAACGTTGATTACCATAATTAGCGGCGCATTGCGGAGTCACCTAGTGCAG”, for which the binding signal was 65200 fluorescence intensity (a.u.).

Take “TGTCACAAATCTAATGGTATAATTAGTTCATAGTTCGGATCGGAGTCACCTAGTGCAG”: the binding signal was 8340 fluorescence intensity (a.u.).

Take “ATATTATTTATAAATTGTGTGTGCAACTGACTTGTGGGCCCGGAGTCACCTAGTGCAG”: the binding signal was 3490 fluorescence intensity (a.u.).

Turning to “TTAAAAGTTTGATTGAAATTGGAACGATGTGATGGAAAAGCGGAGTCACCTAGTGCAG”, the binding signal was 22400 fluorescence intensity (a.u.).

Regarding “TGATAATAATCTGTTCAATAATTTATCTTAAACAGGGCCTCGGAGTCACCTAGTGCAG”, the binding signal is 11200 fluorescence intensity (a.u.).

Consider “GGCAATCAATCAACCAATCACCAGCTTACAATTCGGCCACCGGAGTCACCTAGTGCAG”, for which the binding signal was 59300 fluorescence intensity (a.u.).

Consider “GAACGGAGGATGCTGAGCTCTCTTATGAGGTCTATTTTCCCGGAGTCACCTAGTGCAG”, for which the binding signal was 65100 fluorescence intensity (a.u.).

Turning to “TTTTGCAATGTGATTTGCTGGTTTGGATAGTGGAGAAGTTCGGAGTCACCTAGTGCAG”, the binding signal is 3300 fluorescence intensity (a.u.).

Turning to “CTGCTGCTTGATTATTTGGGTTCAACTGGCAAGAACTATGCGGAGTCACCTAGTGCAG”, the binding signal is 8890 fluorescence intensity (a.u.).

Consider “GATAATGGTAGTGATTGGTTGAGGCTTGAGAGTAGATGTACGGAGTCACCTAGTGCAG”, for which the binding signal is 30600 fluorescence intensity (a.u.).

Regarding “TGGGTAGGGGCAGTTAATTGGGAGGGAATTCCTCCTTCACCGGAGTCACCTAGTGCAG”, the binding signal was 8890 fluorescence intensity (a.u.).

On to “CAAAATTAACTTGCGCGCCACTCTGCCTCTCAACCCTTCACGGAGTCACCTAGTGCAG”, for which the binding signal was 8740 fluorescence intensity (a.u.).

For “TTTACTCATGATTACGCTAATTATTCCACTCAATTCTCACCGGAGTCACCTAGTGCAG”, the binding signal was 26100 fluorescence intensity (a.u.).

With “TGGAATTCATCTAATTATATCATTTTCCTCCATACTAGCTCGGAGTCACCTAGTGCAG”, the binding signal is 3430 fluorescence intensity (a.u.).

With “AATTGATTAAGATGATGATGAAAGATAATACAGCTCGATCCGGAGTCACCTAGTGCAG”, the binding signal is 27100 fluorescence intensity (a.u.).

With “TGATTAAAATTGACATTAAAATTATAGTTTTGTGATGACTCGGAGTCACCTAGTGCAG”, the binding signal was 19100 fluorescence intensity (a.u.).

On to “TTTAACATTTCCCCTTATAATTTTACCAAATCACTATGTTCGGAGTCACCTAGTGCAG”, for which the binding signal was 4600 fluorescence intensity (a.u.).

Take “TGAATATGTCCCAAATTAATTGTCACAATGGAGTACTAATCGGAGTCACCTAGTGCAG”: the binding signal was 3200 fluorescence intensity (a.u.).

As to “CATGACATACAATTTATCAGATCCAATTTTAGGATTATTCCGGAGTCACCTAGTGCAG”, the binding signal was 10900 fluorescence intensity (a.u.).

With “TTAAGTAATTAAGAGGTGATAGTTAATTTATGCATGCATGCGGAGTCACCTAGTGCAG”, the binding signal was 30400 fluorescence intensity (a.u.).

On to “CGAGATAAATCACGGTAATCACAGCAACAGCAACAGCAACCGGAGTCACCTAGTGCAG”, for which the binding signal was 10400 fluorescence intensity (a.u.).

Turning to “CCATAATTTTGCAAAGACATCAAACCAAATAAAACCAATGCGGAGTCACCTAGTGCAG”, the binding signal is 6680 fluorescence intensity (a.u.).

Take “CCTAATTAATCCATGATTAGTCATAAGTGTTACAATAATCCGGAGTCACCTAGTGCAG”: the binding signal was 55500 fluorescence intensity (a.u.).

Regarding “ATAAAATTTAATATTAAATATGCATTTGAACAGCTATAAACGGAGTCACCTAGTGCAG”, the binding signal is 6360 fluorescence intensity (a.u.).

As to “GGGTTTCAATCATTTAGGTGGACGTCCACTCATTTATTGCCGGAGTCACCTAGTGCAG”, the binding signal was 16200 fluorescence intensity (a.u.).

On to “GTATAAATTTGGACAGATTGTGATTAGATTTATAGTCCTACGGAGTCACCTAGTGCAG”, for which the binding signal is 29800 fluorescence intensity (a.u.).

For “TACGCTATACGCAGTAATTGATATATATAATCTTCATGGTCGGAGTCACCTAGTGCAG”, the binding signal was 8920 fluorescence intensity (a.u.).

Take “ACATGGGAATTTTGGTGGGATGGGGATGGGGATGGGGAATCGGAGTCACCTAGTGCAG”: the binding signal was 7450 fluorescence intensity (a.u.).

Turning to “AACTTAATTTGATAAGAAAATTTAGTGGAGTCACCACAAGCGGAGTCACCTAGTGCAG”, the binding signal was 44100 fluorescence intensity (a.u.).

On to “ACATATGTGATTAGTATCAGTTCATCAGTAGTCTTCCAATCGGAGTCACCTAGTGCAG”, for which the binding signal is 18500 fluorescence intensity (a.u.).

Take “GTGCTCTTGATTGGCACATGAGCCTTGGCGGCGGTGACCTCGGAGTCACCTAGTGCAG”: the binding signal was 35600 fluorescence intensity (a.u.).

As to “TAGTCTTGATTGATTGGCAGATGACAGCATAATAGCCGTACGGAGTCACCTAGTGCAG”, the binding signal was 65200 fluorescence intensity (a.u.).

For the sequence “TAGATGATTATTATGATAGGATTGATTTGTTTAGAGTCTTCGGAGTCACCTAGTGCAG”, the binding signal was 46100 fluorescence intensity (a.u.).

Take “GAATAATTACCGAAAAGGCAATTAATTAGTGACAGGGAGTCGGAGTCACCTAGTGCAG”: the binding signal was 26200 fluorescence intensity (a.u.).

As for “GTTAATTTAATTGAAATTTAAATTTAAATCAATCTGCATTCGGAGTCACCTAGTGCAG”, the binding signal was 57600 fluorescence intensity (a.u.).

Consider “TATGGTTAATTATGTATTTATCGACAACGGGATGTTCGTACGGAGTCACCTAGTGCAG”, for which the binding signal was 15000 fluorescence intensity (a.u.).

For the sequence “GTGTGTGATGGGTTAATCGATGTGCTATGTTATTGGTTTCCGGAGTCACCTAGTGCAG”, the binding signal is 5310 fluorescence intensity (a.u.).

Take “ATGGATGACTGTGATATGATATCTTACACATCAATGATAGCGGAGTCACCTAGTGCAG”: the binding signal is 7720 fluorescence intensity (a.u.).

With “CACAATTCCTTCTAATTATTTGATAATCAAGTTTCTCCTTCGGAGTCACCTAGTGCAG”, the binding signal is 9620 fluorescence intensity (a.u.).

Take “CATCATCTCTAATTTTAATCAAAATATAAACTTTGCAGTGCGGAGTCACCTAGTGCAG”: the binding signal is 9140 fluorescence intensity (a.u.).

On to “ACAATTGAATGATTGATTGCAGCTCAAGCTTCAATCCGCACGGAGTCACCTAGTGCAG”, for which the binding signal is 63900 fluorescence intensity (a.u.).

For the sequence “TATTTTGCTTAAATGGCTGATTAGTCAAAGCATTTGGCCACGGAGTCACCTAGTGCAG”, the binding signal was 4720 fluorescence intensity (a.u.).

As for “ATTTGATCCAAATTATATGGTTATTAATCAAATCCCATAGCGGAGTCACCTAGTGCAG”, the binding signal is 10200 fluorescence intensity (a.u.).

Take “ATGATTGAATGAATGAAACCCTAGTTTGTTTTGATTTGTACGGAGTCACCTAGTGCAG”: the binding signal is 54400 fluorescence intensity (a.u.).

For the sequence “TATGATAAAATTGTTACATCATTTACCAGATGATTTAGAACGGAGTCACCTAGTGCAG”, the binding signal is 7880 fluorescence intensity (a.u.).

For the origin of these results see publication PMC7819943, “Rice protein-binding microarrays: a tool to detect cis-acting elements near promoter regions in rice”.
